Assay [1] is described as follows: Nuclear factor erythroid 2-related factor 2/antioxidant responsive element (Nrf2/ARE) small molecule agonists: qHTS cell viability counter screen in human keratinocytes (AID 1919968; active means well fitted curve in the direction sought with a large enough effect in the repeat runs; an effect the other way counts as inactive or inconclusive; further: nearly all actives have a fitted effect of over 55% in size; further: potency means the concentration at half of the fitted maximal effect). The method, boiled down: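 Parallel cytotoxicity read: KeratinoSens HaCaT cells, compound treatment 23 h, viability by CellTiter-Fluor fluorescence 1 h post-reagent.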
A general note: qHTS replaces the single test concentration by a dilution series.

A short description of assay [2]: Nuclear factor erythroid 2-related factor 2/antioxidant responsive element (Nrf2/ARE) small molecule agonists: luciferase reporter gene qHTS assay in human keratinocytes (AID 1919969). Further: nearly all actives have a fitted effect of over 35% in size. Further: potency means the concentration at half of the fitted maximal effect. Background: In a reporter assay the amount or activity of a reporter protein is the signal.
In assay [3] the target is Gonadotropin-releasing hormone receptor (Homo sapiens) (UniProt P30968). The experiment in a line: Human gonadotropin-releasing hormone receptor (GnRHR) small molecule agonists, calcium flux assay in GnRHR-HEK293 cells (AID 1920063). Further: nearly all actives have a fitted effect of over 35% in size. The gist of the method:
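Calcium flux, agonist mode, human GnRHR stably integrated in HEK293; dye 1 h at 37 C before compound; Ex/Em=480/540 kinetic read, 3 min; 15 concentrations, triplicate.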

The target of assay [4] is KiSS-1 receptor (Homo sapiens) (UniProt Q969F8). The experiment in a line: Human kisspeptin (KISS1R) small molecule agonists, calcium flux assay in KISS1R-HEK293 cells (AID 1920064; active means well fitted curve in the direction sought with a large enough effect in the repeat runs; an effect the other way counts as inactive or inconclusive). The gist of the method: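 Triplicate 15-concentration series were applied to dye-loaded human KISS1R HEK293 cells, and agonist-evoked calcium fluorescence was captured for 3 min.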
On the technique in general: Calcium assays in cells follow changes in intracellular calcium, usually with a dye or a luminescent sensor.

Assay [5] is described as follows: p53 small molecule agonists, cell-based qHTS assay with human liver microsomes (AID 1963577).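 Further: p53 response element beta-lactamase reporter cells with liver microsomes plus NADPH.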 The method, boiled down:
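Steps: plate p53RE-bla cells, incubate 5 h at 37 C; add compound in DMSO; add microsomes (0.5 mg/mL final) and NADPH (0.5 mg/mL final); incubate 16 h at 37 C; add LiveBLAzer, 2 h RT; read fluorescence.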

Assay [6] in a line: p53 small molecule agonists, cell-based qHTS assay with rat liver microsomes (AID 1963578). The method, boiled down: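 Metabolic activation is supplied by rat liver microsomes with NADPH (each 0.5 mg/mL final). p53RE-bla cells incubate with compound 16 h at 37 C; reporter activity is measured by LiveBLAzer fluorescence.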
Assay [7] is described as follows: p53 small molecule agonists, cell-based qHTS assay with human liver microsomes: qHTS cell viability counter screen (AID 1963579). Further: nearly all actives have a fitted effect of over 45% in size. Further: potency means the concentration at half of the fitted maximal effect. The method, boiled down: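 After the 460/530 nm beta-lactamase read, CellTiter-Glo was added to the same wells and luminescence measured after 30 min at room temperature, giving viability of p53RE-bla cells treated 16 h with compounds plus microsomes and NADPH.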

Assay [8] in a line: p53 small molecule agonists, cell-based qHTS assay: qHTS cell viability counter screen (AID 1963581). Further: nearly all actives have a fitted effect of over 45% in size. Further: potency means the concentration at half of the fitted maximal effect. The method, boiled down: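 Multiplexed with the reporter read, a CellTiter-Glo step (30 min, room temperature) gauges ATP-based viability of HCT-116 p53RE-bla cells after 16 h compound incubation at 37 C.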
A short description of assay [9]: p53 small molecule agonists, cell-based qHTS assay (AID 1963582; active means well fitted activation curve with a large enough effect in the signal ratio in the repeat runs, not every such curve was filed as active; the % refers to the signal ratio). The gist of the method: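 Beta-lactamase reporter cells (p53RE-bla) treated with compounds for 16 h at 37 C; FRET substrate, 2 h, room temperature; fluorescence intensity.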
Assay [10] is described as follows: cAMP Responsive Elements (CRE) small molecule agonists, cell-based qHTS assay (AID 1963590). The method, boiled down:
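Quantitative HTS for CRE agonists: HEK 293T CRE-bla cells, overnight plating, 3 h compound incubation at 37 C/5% CO2, then 2 h room-temperature LiveBLAzer B/G FRET substrate loading.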

A short description of assay [11]: cAMP Responsive Elements (CRE) small molecule antagonists, cell-based qHTS assay (AID 1963591; active means well fitted inhibition curve with a large enough effect in the signal ratio in the repeat runs, not every such curve was filed as active; the % refers to the signal ratio). The gist of the method:
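Fluorescence intensity from cleaved LiveBLAzer B/G substrate (2 h, room temperature) quantified CRE-bla activity in HEK 293T cells exposed 3 h to compound with 0.25 uM final NKH477.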

The target of assay [12] is D(2) dopamine receptor (Homo sapiens) (UniProt P14416). In words: Dopamine D2 receptor (DRD2) small molecule agonists, cell-based qHTS assay (AID 1963594). Further: nearly all actives have a fitted effect of over 35% in size. The gist of the method:
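HEK293 cells stably expressing human DRD2, pre-treated with PDE inhibitor Ro20-1724 (0.1 mM final) and compound 10 min at room temperature, then stimulated with NKH477 (200nM […]) for 30 min. cAMP read by HTRF (665/620 nm).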

The target is the same in assay [13]. The experiment in a line: Dopamine D2 receptor (DRD2) small molecule antagonists, cell-based qHTS assay (AID 1963595; active means well fitted inhibition curve with a large enough effect in the signal ratio in the repeat runs, with a control signal flat; the % refers to the signal ratio; further: potency means the concentration at half of the fitted maximal effect). The gist of the method:
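Antagonist mode in DRD2-HEK293 cells: after compound addition with 0.1 mM Ro20-1724, cells received quinpirole (12 nM) and NKH477 (200 nM) for 30 min at room temperature; HTRF cAMP read after 1 h detection.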

The target of assay [14] is 5-hydroxytryptamine receptor 2A (Homo sapiens) (UniProt P28223). The experiment in a line: 5-hydroxytryptamine receptor 2A (HTR2A) small molecule antagonists, cell-based qHTS assay (AID 1963586). Further: nearly all actives have a fitted effect of over 45% in size. Further: potency means the concentration at half of the fitted maximal effect. The method, boiled down:
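CHO cells stably expressing human HTR2A were plated for 18 h at 37 C, then loaded with calcium dye for 1 h. Compounds were preincubated 5 min at room temperature before DOI (4 nM solution) was added. Kinetic fluorescence was read for 3 min.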

The target is the same in assay [15]. The experiment in a line: 5-hydroxytryptamine receptor 2A (HTR2A) small molecule agonists, cell-based qHTS assay (AID 1963587). Further: nearly all actives have a fitted effect of over 30% in size. Further: potency means the concentration at half of the fitted maximal effect. The method, boiled down: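 CHO cells stably expressing human HTR2A, plated 18 h, loaded with calcium dye 1 h at 37 C. Agonist mode: compounds added and intracellular calcium fluorescence recorded kinetically for 2 min at 1 sec intervals.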

Assay [16] has as its target Muscarinic acetylcholine receptor M1 (Homo sapiens) (UniProt P11229). In words: Cholinergic receptor muscarinic 1 (CHRM1) small molecule antagonists, cell-based qHTS assay (AID 1963588). Further: nearly all actives have a fitted effect of over 40% in size. Further: potency means the concentration at half of the fitted maximal effect. The method, boiled down: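 Compounds were tested at 15 concentrations in three independent runs. Dye-loaded CHRM1-CHO cells were exposed 5 min at room temperature before stimulation by acetylcholine added at 50nM. Intracellular calcium was read kinetically on FDSS for 3 min.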

Assay [17] has the same target. In words: Cholinergic receptor muscarinic 1 (CHRM1) small molecule agonists, cell-based qHTS assay (AID 1963589). Further: nearly all actives have a fitted effect of over 35% in size. Further: potency means the concentration at half of the fitted maximal effect. The method, boiled down: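 qHTS, 15-point titration, 3 independent runs: compounds pin-transferred onto dye-loaded CHRM1-CHO cells (human M1), calcium fluorescence followed every second to detect agonism.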
The target in assay [18] is Beta-2 adrenergic receptor (Homo sapiens) (UniProt P07550). In words: Adrenergic beta2 receptor (ADRB2) small molecule antagonists, cell-based qHTS assay (AID 1963592). Further: nearly all actives have a fitted effect of over 50% in size. Further: potency means the concentration at half of the fitted maximal effect. The gist of the method:
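Assay format: CHO-ADRB2 cells, 18-20hr seeding at 37C/5% CO2, then compound plus 1nM isoproterenol agonist mix for 0.5hr RT. Homogeneous time-resolved fluorescence cAMP detection after 1hr, expressed as 665/615 nm ratio.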

Assay [19] is described as follows: p53 small molecule agonists, cell-based qHTS assay with rat liver microsomes: qHTS cell viability counter screen (AID 1963580). Further: nearly all actives have a fitted effect of over 45% in size. Further: potency means the concentration at half of the fitted maximal effect. The gist of the method: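 After the beta-lactamase ratio was read, CellTiter-Glo was added to the same wells and luminescence measured at 30 min; cells had been treated 16 h at 37 C with compounds, rat liver microsomes and NADPH (0.5 mg/mL final each).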

Consider eight molecules from PubChem BioAssay (Tox21).

A number with no mark means an inactive call. Inconclusive results are not listed. Calls of active or inactive are those of the source. Unless noted, the call rests on the fitted dose curve.

Beta-2 adrenergic receptor (Homo sapiens), sequence (P07550 whole entry, looked up): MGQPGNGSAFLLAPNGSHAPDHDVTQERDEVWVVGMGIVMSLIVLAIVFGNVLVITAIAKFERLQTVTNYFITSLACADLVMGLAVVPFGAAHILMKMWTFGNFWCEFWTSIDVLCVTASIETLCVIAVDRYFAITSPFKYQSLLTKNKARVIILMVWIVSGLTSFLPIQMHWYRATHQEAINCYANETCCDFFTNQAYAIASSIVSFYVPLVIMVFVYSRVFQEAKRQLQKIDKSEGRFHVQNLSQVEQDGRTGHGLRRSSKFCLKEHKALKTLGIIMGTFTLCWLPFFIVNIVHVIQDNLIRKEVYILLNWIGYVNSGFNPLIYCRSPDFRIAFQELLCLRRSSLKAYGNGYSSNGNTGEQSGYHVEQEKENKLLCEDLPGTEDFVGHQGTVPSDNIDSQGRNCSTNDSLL
KiSS-1 receptor (Homo sapiens), sequence (Q969F8 whole entry, looked up): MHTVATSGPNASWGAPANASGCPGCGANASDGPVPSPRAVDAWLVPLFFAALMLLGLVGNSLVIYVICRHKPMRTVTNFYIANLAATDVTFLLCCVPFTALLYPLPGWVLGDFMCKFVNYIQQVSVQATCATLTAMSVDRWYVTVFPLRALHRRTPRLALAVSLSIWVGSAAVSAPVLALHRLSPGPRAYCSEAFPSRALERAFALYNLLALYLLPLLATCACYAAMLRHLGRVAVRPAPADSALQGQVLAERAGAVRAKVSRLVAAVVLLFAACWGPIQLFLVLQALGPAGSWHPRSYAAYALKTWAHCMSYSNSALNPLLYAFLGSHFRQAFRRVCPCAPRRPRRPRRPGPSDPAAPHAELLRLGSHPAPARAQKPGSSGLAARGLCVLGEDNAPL
Gonadotropin-releasing hormone receptor (Homo sapiens), sequence (P30968 whole entry, looked up): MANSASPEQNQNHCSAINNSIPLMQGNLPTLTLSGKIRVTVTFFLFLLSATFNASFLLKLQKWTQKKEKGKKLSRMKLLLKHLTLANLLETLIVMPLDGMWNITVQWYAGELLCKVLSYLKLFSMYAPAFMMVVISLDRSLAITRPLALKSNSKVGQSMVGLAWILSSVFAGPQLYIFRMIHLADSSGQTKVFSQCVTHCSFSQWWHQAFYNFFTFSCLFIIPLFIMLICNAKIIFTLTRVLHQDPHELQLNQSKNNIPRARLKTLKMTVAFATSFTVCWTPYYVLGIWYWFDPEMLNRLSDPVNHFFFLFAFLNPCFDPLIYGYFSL
D(2) dopamine receptor (Homo sapiens), sequence (P14416 whole entry, looked up): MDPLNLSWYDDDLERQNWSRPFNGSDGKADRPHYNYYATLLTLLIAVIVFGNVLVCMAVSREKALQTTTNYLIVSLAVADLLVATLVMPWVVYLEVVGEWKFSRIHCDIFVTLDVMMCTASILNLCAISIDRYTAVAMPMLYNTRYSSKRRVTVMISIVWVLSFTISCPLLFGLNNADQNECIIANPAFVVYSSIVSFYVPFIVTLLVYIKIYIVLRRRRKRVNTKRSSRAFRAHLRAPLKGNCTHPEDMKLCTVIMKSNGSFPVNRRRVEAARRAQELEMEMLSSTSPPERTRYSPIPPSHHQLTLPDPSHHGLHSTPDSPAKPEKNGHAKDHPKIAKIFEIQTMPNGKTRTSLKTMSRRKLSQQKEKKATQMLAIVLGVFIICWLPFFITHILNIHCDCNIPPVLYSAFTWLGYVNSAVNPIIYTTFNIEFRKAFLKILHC
5-hydroxytryptamine receptor 2A (Homo sapiens), sequence (P28223 whole entry, looked up): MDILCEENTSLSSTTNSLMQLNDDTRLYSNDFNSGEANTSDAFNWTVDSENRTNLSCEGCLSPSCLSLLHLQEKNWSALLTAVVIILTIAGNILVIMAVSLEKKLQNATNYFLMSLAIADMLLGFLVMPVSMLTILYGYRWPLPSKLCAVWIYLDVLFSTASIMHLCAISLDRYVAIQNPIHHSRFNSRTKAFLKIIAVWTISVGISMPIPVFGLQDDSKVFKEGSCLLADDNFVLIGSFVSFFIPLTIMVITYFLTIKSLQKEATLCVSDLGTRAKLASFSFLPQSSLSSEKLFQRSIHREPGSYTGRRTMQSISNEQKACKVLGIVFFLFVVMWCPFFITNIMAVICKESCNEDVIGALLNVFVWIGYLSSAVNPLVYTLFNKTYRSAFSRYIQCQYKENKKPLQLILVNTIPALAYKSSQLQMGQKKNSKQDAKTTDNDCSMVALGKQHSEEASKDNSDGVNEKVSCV
Muscarinic acetylcholine receptor M1 (Homo sapiens), sequence (P11229 whole entry, looked up): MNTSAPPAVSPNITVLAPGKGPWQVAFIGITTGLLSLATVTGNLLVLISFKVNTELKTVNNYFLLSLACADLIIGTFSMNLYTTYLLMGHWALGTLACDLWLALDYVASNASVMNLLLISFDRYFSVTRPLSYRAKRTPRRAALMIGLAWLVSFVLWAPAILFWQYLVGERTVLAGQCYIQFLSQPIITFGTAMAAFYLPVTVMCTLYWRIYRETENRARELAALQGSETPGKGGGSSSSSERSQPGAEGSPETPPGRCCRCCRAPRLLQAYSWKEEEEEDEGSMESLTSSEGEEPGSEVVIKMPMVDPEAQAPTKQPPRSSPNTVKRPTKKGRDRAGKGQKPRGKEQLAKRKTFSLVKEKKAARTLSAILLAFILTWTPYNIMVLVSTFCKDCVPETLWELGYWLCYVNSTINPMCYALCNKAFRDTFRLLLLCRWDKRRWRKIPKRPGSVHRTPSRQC

On to `CCOC(=O)[C@H](CCc1ccccc1)N[C@@H](C)C(=O)N1[C@H](C(=O)O)C[C@@H]2CCC[C@@H]21`, for which the Potency result in [1], in [2], in assay [3], in [5], in assay [6] and in assay [7] was “inactive” in each case. The Potency result in [8], in assay [9], in [10], in assay [11], in [12] and in [13] was “inactive” throughout. Besides, the result in assay [4] was inactive.

Consider `CC(C)=NNC(N)=S`, for which the Potency was 30.6 µM (active) in assay [1] and 15.4 µM (active) in [2]. Moreover, the Potency entry in [3], in assay [5], in assay [6], in [7], in [8] and in assay [9] was “inactive” throughout. Further, the Potency result in [14], in assay [15], in assay [16], in [17], in assay [11] and in assay [18] was “inactive” throughout. For the same molecule, the Potency entry in assay [12] and in assay [13] was “inactive” throughout. Moreover, the result in assay [4] was inactive.

`CCCCCCCC/C=C\CCCCCCCCOCCO`: the Potency was 22.4 µM (active) in [1]; 53 µM (active) in assay [7]; 53 µM (active) in assay [19]; 21.1 µM (active) in [8]; 24.4 µM (active) in assay [14]. The Potency entry in assay [2], in assay [3], in [5], in assay [6], in assay [15] and in [16] was “inactive” in each case. Moreover, the Potency result in assay [17], in assay [18] and in assay [12] was “inactive” throughout. In [4], the result was inactive.

As for `Cc1cc(O)c(C(C)(C)C)cc1Sc1cc(C(C)(C)C)c(O)cc1C`, the Potency in assay [1] was 13.7 µM (active); in [7], 9.11 µM (active); in [19] it was 20.4 µM (active); in assay [8] it was 5.75 µM (active); in [15] it was 43.6 µM (active); in assay [16], 26.5 µM (active). In addition, the Potency was 48.9 µM (active) in assay [17], 27.3 µM (active) in [18] and 21.6 µM (active) in [13]. The Potency result in [2], in assay [3], in assay [5], in assay [6], in assay [14] and in [12] was “inactive” in each case. Further, in assay [4], the result was inactive.

Turning to `O=C(CO)[C@@H](O)[C@H](O)[C@@H](O)CO`, the Potency result in [1], in assay [2], in assay [3], in assay [5], in assay [6] and in [7] was “inactive” in each case. Further, the Potency entry in assay [19], in assay [8], in [14], in [15], in assay [16] and in [17] was “inactive” throughout. The Potency result in [11], in assay [18], in assay [12] and in [13] was “inactive” throughout. In addition, the outcome in [4] was inactive.

On to `NCCCCCC(=O)O`, for which the Potency entry in assay [1], in assay [2], in [3], in assay [5], in [6] and in [7] was “inactive” in each case. For the same molecule, the Potency result in assay [19], in [8], in assay [9], in assay [10], in [11] and in assay [12] was “inactive” each time. The Potency entry in [13] was “inactive”. Also, in [4], the result was inactive.

`OCCCc1cccnc1`: the Potency result in assay [1], in assay [2], in assay [3], in assay [5], in assay [6] and in assay [7] was “inactive” throughout. Moreover, the Potency entry in assay [19], in [9], in [14], in assay [15], in [16] and in [17] was “inactive” in each case. Further, the Potency entry in assay [10], in [11], in assay [12] and in assay [13] was “inactive” throughout. The outcome in assay [4] was inactive.

With `Cc1[nH]c(=O)c(C#N)cc1-c1ccc2nccn2c1`, the Potency result in [1], in assay [2], in assay [3], in [5], in assay [6] and in assay [7] was “inactive” throughout. The Potency entry in assay [19], in [9], in [15], in [16], in assay [10] and in assay [11] was “inactive” in each case. Moreover, the Potency entry in assay [12] and in assay [13] was “inactive” in each case. The result in assay [4] was inactive.
